The values that follow come from PubChem BioAssay (NCI).

Some test systems named below: HCT-15 colon; HT29 colon; SNB-75 CNS; SNB-19 CNS; U251 CNS; PC-3 prostate; SK-MEL-5 melanoma; UACC-62 melanoma; LOX IMVI melanoma; SK-MEL-28 melanoma.
Experiment in all cases: NCI-60 one-dose screen, 48 h (100 = growth as untreated, 0 = no growth, -100 = all killed)
What all share (details): 10 µM unless noted

Structures are written as SMILES. This is part of a sample that, as a whole, favours compounds with a hit. Of some 83,000 tested, about 20% had one in any assay.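 Activity criterion: percent growth below 10, measured after cells in 96-well plates were exposed to a single compound concentration for 48 hours.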 Unmarked numbers belong to inactive results. Active and inactive are the calls of the source.

For the compound `C#CC#CC#CC#CC#CC#CC#CC#CC[C@@H]1OC[C@H](COC(=O)O[C@@H](C(=O)O[C@H]2C[C@@]3(O)[C@@H](OC(=O)c4ccccc4)[C@@H]4[C@]5(OC(C)=O)CO[C@@H]5C[C@H](O)[C@@]4(C)C(=O)[C@H](OC(C)=O)C(=C2C)C3(C)C)[C@@H](NC(=O)c2ccccc2)c2ccccc2)O1`, the growth in the assay with HCT-15 colon was 98.8%; in the assay on HT29 colon, 4.07% (active); with SNB-75 CNS, 34.9%; with SNB-19 CNS, 38.1%; in the assay on U251 CNS, 28.5%; in the assay on PC-3 prostate, 26.1%. Further, the growth with SK-MEL-5 melanoma is 48.7%; with UACC-62 melanoma, 35%; in the assay on LOX IMVI melanoma, 34.3%; with SK-MEL-28 melanoma it was 52.2%.
Take `COC(=O)[C@H](C)NC(=O)c1ccc(NC(=O)c2[nH]c(C)c(Cl)c2Cl)c(OCCN)c1`: the growth is 99.9% with HCT-15 colon; 109% in the assay with HT29 colon; 98.6% in the assay on SNB-75 CNS; 101% in the assay on SNB-19 CNS; 110% in the assay with U251 CNS; 98.5% in the assay with PC-3 prostate. For the same compound, the growth in the assay on SK-MEL-5 melanoma is 99.2%; in the assay with UACC-62 melanoma, 103%; in the assay with LOX IMVI melanoma it was 96.2%; in the assay with SK-MEL-28 melanoma, 110%.
Regarding `C=C(C)[C@@H]1CC[C@]2(COCCCNCCCN)CC[C@]3(C)[C@H](CC[C@@H]4[C@@]5(C)CC[C@H](OCCCN)C(C)(C)[C@@H]5CC[C@]43C)[C@@H]12`, the growth with HCT-15 colon is -88.4% (active); in the assay on HT29 colon, -79.7% (active); in the assay on SNB-75 CNS, 10.1%; in the assay on SNB-19 CNS, -78.3% (active); in the assay on U251 CNS, -94.3% (active); with PC-3 prostate, -10% (active). Also, the growth in the assay with SK-MEL-5 melanoma was 67.2%; with UACC-62 melanoma, -88.1% (active); in the assay on LOX IMVI melanoma, -93.8% (active); with SK-MEL-28 melanoma, 16.1%.
`COCCNC(=O)Cc1cc(-c2ccc(Cl)cc2)n(-c2ccccc2)c1C`: the growth was 81.8% with HCT-15 colon; 84.8% with HT29 colon; 68.5% in the assay on SNB-75 CNS; 79.2% in the assay with SNB-19 CNS; 84.5% in the assay with U251 CNS; 81% in the assay on PC-3 prostate. The growth in the assay with SK-MEL-5 melanoma is 79.3%; with UACC-62 melanoma, 59.4%; in the assay on LOX IMVI melanoma, 85.5%; with SK-MEL-28 melanoma, 103%.
Regarding `O=C(/C=C/c1cccc([N+](=O)[O-])c1)c1ccc(Nc2nc(Nc3ccc(F)cc3)nc(Nc3ccc(Cl)cc3)n2)cc1`, the growth is 83.9% in the assay on HCT-15 colon; 88% in the assay on HT29 colon; 106% in the assay on SNB-75 CNS; 100% in the assay with SNB-19 CNS; 81.1% in the assay on U251 CNS; 88.5% in the assay on PC-3 prostate. Also, the growth is 87.6% with SK-MEL-5 melanoma, 93.9% in the assay with UACC-62 melanoma, 84.2% in the assay on LOX IMVI melanoma and 97.1% with SK-MEL-28 melanoma.
On to `CC(=O)OCCOc1cc(Cl)c(Cl)cc1Cl`, for which the growth in the assay on HCT-15 colon was 104%; in the assay on HT29 colon it was 103%; with SNB-75 CNS, 102%; in the assay with SNB-19 CNS, 103%; in the assay with U251 CNS it was 99.2%; in the assay on PC-3 prostate, 98.3%. Besides, the growth in the assay on SK-MEL-5 melanoma was 99.5%; in the assay with UACC-62 melanoma, 98.3%; in the assay with LOX IMVI melanoma, 101%; in the assay with SK-MEL-28 melanoma, 113%.
As for `CN1CCN(Cn2nc(-c3cc(Cl)cc(Cl)c3Cl)oc2=S)CC1`, the growth in the assay with HCT-15 colon was 99.5%; in the assay on HT29 colon it was 102%; with SNB-75 CNS it was 80.9%; in the assay with SNB-19 CNS it was 95.4%; in the assay with U251 CNS, 97.5%; in the assay with PC-3 prostate it was 92.1%. The growth in the assay with SK-MEL-5 melanoma was 101%; with UACC-62 melanoma it was 99.7%; in the assay on LOX IMVI melanoma it was 93.8%; in the assay with SK-MEL-28 melanoma it was 110%.
Regarding `O=C1CCC(C(=O)N/N=C/c2ccc([N+](=O)[O-])cc2)N1` (stereo not given), the growth with HCT-15 colon was 98.9%; in the assay on HT29 colon, 104%; in the assay on SNB-75 CNS it was 75.4%; in the assay on SNB-19 CNS, 99.9%; with U251 CNS, 102%; in the assay on PC-3 prostate, 95.3%. Also, the growth in the assay on SK-MEL-5 melanoma was 104%; in the assay with UACC-62 melanoma, 100%; with LOX IMVI melanoma, 91.9%; in the assay on SK-MEL-28 melanoma, 111%.
On to `COc1ccc2c(c1)C(c1c[nH]c3ccccc13)(c1c[nH]c3ccccc13)CCO2`, for which the growth is 41.8% with HCT-15 colon; 23.8% with HT29 colon; 28% with SNB-75 CNS; 66.4% in the assay with SNB-19 CNS; 42.2% with U251 CNS; 31% in the assay with PC-3 prostate. Besides, the growth with SK-MEL-5 melanoma is 66.2%; in the assay with UACC-62 melanoma, 44.9%; with LOX IMVI melanoma it was 42.6%; in the assay with SK-MEL-28 melanoma, 54.2%.
On to `Nc1cc(-c2ccc(Cl)cc2)nn1-c1nc(-c2ccc(Br)cc2)cs1`, for which the growth in the assay on HCT-15 colon was 98.3%; with HT29 colon, 92%; in the assay on SNB-75 CNS, 89.4%; in the assay with SNB-19 CNS, 91.4%; in the assay with U251 CNS, 95.2%; with PC-3 prostate it was 91.5%. In addition, the growth in the assay on SK-MEL-5 melanoma was 100%; with UACC-62 melanoma, 91.1%; in the assay on LOX IMVI melanoma, 102%; in the assay with SK-MEL-28 melanoma, 95.3%.
Turning to `CN1CCN(Cc2ccc(NC(=O)c3cc(C#Cc4cnc(N)c5ncccc45)n(C)n3)cc2C(F)(F)F)CC1`, the growth was 58.4% in the assay with HCT-15 colon; 91.4% in the assay with HT29 colon; 142% in the assay with SNB-75 CNS; 103% in the assay on SNB-19 CNS; 38.5% in the assay with U251 CNS; 98.9% with PC-3 prostate. Further, the growth in the assay with SK-MEL-5 melanoma is 93.6%; in the assay with UACC-62 melanoma, 100%; in the assay with LOX IMVI melanoma, 91.5%; in the assay with SK-MEL-28 melanoma it was 100%.
As for `CNC1=C([N+](=O)[O-])C(c2ccc(OC)cc2)C(C#N)=C(c2ccc[nH]2)O1` (stereo not given), the growth was 106% in the assay on HCT-15 colon; 107% in the assay on HT29 colon; 88.6% with SNB-75 CNS; 97% with SNB-19 CNS; 101% with U251 CNS; 97.1% in the assay on PC-3 prostate. The growth was 98.2% in the assay with SK-MEL-5 melanoma, 91.8% with UACC-62 melanoma, 99% with LOX IMVI melanoma and 108% in the assay with SK-MEL-28 melanoma.
Consider `COc1cccc(C2C3=C(COC3=O)N(CCO)c3cc4c(cc32)OCCO4)c1` (stereo not given), for which the growth is 2.89% (active) in the assay on HCT-15 colon; -30.7% (active) in the assay on HT29 colon; -14.1% (active) with SNB-75 CNS; 9.81% (active) with SNB-19 CNS; 2.46% (active) with U251 CNS; 20.3% in the assay with PC-3 prostate. The growth in the assay with SK-MEL-5 melanoma was -12.1% (active); with UACC-62 melanoma, 24.8%; with LOX IMVI melanoma, 22.1%; in the assay on SK-MEL-28 melanoma it was 38.7%.
